We go through nine compounds from PubChem BioAssay.

Sequence of Neurogenic locus notch homolog protein 2 (Homo sapiens) (Q04721 whole entry, looked up): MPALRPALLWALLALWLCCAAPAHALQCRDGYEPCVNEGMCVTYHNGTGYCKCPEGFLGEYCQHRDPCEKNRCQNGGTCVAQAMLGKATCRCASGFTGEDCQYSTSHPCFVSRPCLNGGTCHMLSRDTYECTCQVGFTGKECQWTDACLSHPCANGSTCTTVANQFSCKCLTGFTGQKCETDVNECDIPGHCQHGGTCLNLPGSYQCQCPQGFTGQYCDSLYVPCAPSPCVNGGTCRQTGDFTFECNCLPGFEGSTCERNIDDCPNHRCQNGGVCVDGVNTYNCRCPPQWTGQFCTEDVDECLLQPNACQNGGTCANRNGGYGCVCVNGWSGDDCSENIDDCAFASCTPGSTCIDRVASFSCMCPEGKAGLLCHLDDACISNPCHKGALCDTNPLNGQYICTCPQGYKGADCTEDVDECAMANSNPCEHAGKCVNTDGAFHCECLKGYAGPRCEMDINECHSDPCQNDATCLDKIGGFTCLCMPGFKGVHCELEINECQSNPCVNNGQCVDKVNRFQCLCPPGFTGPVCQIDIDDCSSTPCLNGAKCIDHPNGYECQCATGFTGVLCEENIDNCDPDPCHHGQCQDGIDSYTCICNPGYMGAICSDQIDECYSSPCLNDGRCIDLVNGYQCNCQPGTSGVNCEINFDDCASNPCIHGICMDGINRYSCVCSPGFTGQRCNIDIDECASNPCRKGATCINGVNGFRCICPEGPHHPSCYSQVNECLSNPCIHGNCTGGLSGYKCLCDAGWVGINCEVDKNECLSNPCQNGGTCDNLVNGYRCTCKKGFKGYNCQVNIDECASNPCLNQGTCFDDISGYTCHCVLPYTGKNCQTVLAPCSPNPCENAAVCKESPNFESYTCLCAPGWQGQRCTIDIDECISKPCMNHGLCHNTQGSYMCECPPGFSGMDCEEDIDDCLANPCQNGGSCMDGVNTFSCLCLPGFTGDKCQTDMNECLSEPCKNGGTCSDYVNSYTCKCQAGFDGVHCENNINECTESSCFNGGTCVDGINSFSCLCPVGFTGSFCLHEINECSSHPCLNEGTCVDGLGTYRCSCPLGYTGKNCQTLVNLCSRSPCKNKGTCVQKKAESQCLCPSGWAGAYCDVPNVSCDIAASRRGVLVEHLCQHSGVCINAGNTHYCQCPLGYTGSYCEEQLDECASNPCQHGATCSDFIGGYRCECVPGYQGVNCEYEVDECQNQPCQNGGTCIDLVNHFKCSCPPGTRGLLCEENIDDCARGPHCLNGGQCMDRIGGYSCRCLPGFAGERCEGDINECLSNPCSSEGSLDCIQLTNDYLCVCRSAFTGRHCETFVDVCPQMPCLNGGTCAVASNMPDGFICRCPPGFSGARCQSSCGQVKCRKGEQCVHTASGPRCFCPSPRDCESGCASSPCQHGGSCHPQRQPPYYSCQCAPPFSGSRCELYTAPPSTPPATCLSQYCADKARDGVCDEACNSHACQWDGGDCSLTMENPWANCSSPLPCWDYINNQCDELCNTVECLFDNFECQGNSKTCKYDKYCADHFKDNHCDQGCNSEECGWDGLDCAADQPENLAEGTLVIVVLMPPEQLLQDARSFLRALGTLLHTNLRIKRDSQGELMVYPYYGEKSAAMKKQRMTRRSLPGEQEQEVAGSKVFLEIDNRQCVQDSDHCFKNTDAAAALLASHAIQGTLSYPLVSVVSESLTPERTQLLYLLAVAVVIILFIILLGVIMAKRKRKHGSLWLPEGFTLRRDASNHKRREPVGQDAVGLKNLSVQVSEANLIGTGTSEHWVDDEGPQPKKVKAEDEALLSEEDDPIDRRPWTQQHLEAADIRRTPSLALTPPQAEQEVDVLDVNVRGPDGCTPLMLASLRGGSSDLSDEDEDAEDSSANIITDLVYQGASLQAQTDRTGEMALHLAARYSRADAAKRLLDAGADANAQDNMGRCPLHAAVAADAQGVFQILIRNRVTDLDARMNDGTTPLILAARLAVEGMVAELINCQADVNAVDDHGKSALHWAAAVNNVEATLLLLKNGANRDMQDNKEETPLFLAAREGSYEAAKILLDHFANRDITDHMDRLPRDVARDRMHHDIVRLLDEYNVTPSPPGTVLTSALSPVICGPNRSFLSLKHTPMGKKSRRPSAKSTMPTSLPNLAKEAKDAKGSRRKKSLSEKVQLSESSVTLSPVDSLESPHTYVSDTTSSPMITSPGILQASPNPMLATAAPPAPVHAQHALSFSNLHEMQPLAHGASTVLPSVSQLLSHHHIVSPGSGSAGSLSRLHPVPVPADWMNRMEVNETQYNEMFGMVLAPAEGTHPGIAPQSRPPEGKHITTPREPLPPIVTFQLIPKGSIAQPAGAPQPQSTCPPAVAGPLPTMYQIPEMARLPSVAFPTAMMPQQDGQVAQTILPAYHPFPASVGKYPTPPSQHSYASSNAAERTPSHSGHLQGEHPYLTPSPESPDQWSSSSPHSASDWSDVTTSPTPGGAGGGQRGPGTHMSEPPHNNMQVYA

The assay concerns the target Neurogenic locus notch homolog protein 2 (Homo sapiens) (UniProt Q04721). Description: Notch2 binders on small-molecule microarrays, primary screen, biochemical, small-molecule microarray, 635 nm fluorescence, stem cell growth factors (AID 1073). Conditions: Notch2 binding, higher = more signal.
Consider `C=CC[C@@]1(C(=O)NCC(O)CO)N=C(c2ccc(OCCCO)cc2)O[C@@H]1c1ccccc1CN=[N+]=[N-]` (some centres undefined), for which the composite z-score came out at 0.13.
Consider `CO[C@H]1COC(=O)[C@@H](C)NC(=O)CC=C[C@@H](C)[C@H](OC)COC(=O)CC=C[C@@H]1C`, for which the composite z-score was -1.41.
On to `CC(C)C[C@@H]1NC(=O)[C@H]2C[C@@H](C(=O)NCCCCCC[N+](C)(C)C)[C@@H](c3ccc(O)cc3)N2C1=O`, for which the composite z-score is -0.471.
The compound `Cc1ccc(S(=O)(=O)N[C@H]2COC(=O)CC=C[C@H](C)COC(=O)N[C@@H](C)C(=O)CC=C[C@@H]2C)cc1` displayed a composite z-score of -0.0113.
With `C#CCCCON=C1C[C@@H](O)[C@@H](O)[C@@H]2[C@@H]3C(=O)N(Cc4ccc5c(c4)OCO5)C(=O)[C@@H]3CC[C@@H]12` the figure was 0.204; with `CO[C@H]1COC(=O)[C@@H](OCc2ccccc2)C=C[C@H](C)[C@@H](OC)COC(=O)[C@H](OCc2ccccc2)C=C[C@@H]1C`, -0.893; with `COCCOC(=O)N1C(=O)[C@@]2(c3cc(C#CCCO)ccc31)[C@H](c1ccc(OCCO)cc1)N1[C@H](c3ccccc3)[C@H](c3ccccc3)OC(=O)[C@H]1[C@@H]2C(=O)NC[C@H](O)c1ccccc1`, 1.4.
With `NC(=O)NCC#Cc1ccc2c(c1)[C@]1(C(=O)N2)[C@H](c2ccccc2OCCO)N2[C@H](c3ccccc3)[C@H](c3ccccc3)OC(=O)[C@H]2[C@@H]1C(=O)N1CCN(c2ncccn2)CC1` the figure was 0.583.
The result for `COCCOC(=O)N1C(=O)[C@@]2(c3cc(C#CCCO)ccc31)[C@H](c1ccc(O)cc1)N1[C@H](c3ccccc3)[C@H](c3ccccc3)OC(=O)[C@H]1[C@@H]2C(=O)Nc1nc2ccccc2s1` reads 1.25.
